# Measurements taken from PubChem BioAssay.
# Activity calls are given as the source filed them. How the calls were made is not given here.
# Columns and labels:
# [1] = Coupled enzyme confirmation of inhibitors against recombinant Mtb PanC (AID 375); conditions: coupled enzyme assay; measured here: coupling enzymes IC50 repeat trials unless noted;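 on inhibition: 0% = full reaction with vehicle and 100% = no enzyme background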
# [2] = target: Pantothenate synthetase (Mycobacterium tuberculosis (strain ATCC 25618 / H37Rv)) (UniProt P9WIL5); assay: as above; conditions: coupled enzyme assay; at 10 µM, stronger effect = higher value
# Pantothenate synthetase (Mycobacterium tuberculosis (strain ATCC 25618 / H37Rv)), sequence (P9WIL5 whole entry, looked up): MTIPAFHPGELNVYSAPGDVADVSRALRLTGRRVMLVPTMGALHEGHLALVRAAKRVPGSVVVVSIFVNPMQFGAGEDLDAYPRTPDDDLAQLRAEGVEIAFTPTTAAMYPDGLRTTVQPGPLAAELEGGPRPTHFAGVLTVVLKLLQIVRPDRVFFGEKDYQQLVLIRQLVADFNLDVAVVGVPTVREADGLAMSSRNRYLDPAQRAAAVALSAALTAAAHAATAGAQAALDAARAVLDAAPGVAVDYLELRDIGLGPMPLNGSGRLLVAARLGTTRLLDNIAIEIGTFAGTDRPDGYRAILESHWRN
compound,measurement,setting,value
Cc1cc(NC(=O)c2noc3c2CCCCC3)nn1Cc1ccc(Cl)cc1,IC50,[1],> 100 µM
same,outcome,[2],inactive
COC(=O)c1cccc(NC(=O)CN2CCN(Cc3ccccc3)CC2)c1,inhibition,[2],2% (inactive)
CN(C(=O)C1CCOC1)c1nnc(-c2cccnc2)s1 (stereo unspecified),inhibition,[2],0% (inactive)
CCCCn1c(SCC(=O)Nc2cc(C)on2)nnc1-c1cccnc1,inhibition,[2],0% (inactive)
Cc1cc(O)c(-c2cc(C(=O)Nc3ccc(S(=O)(=O)N4CCOCC4)cc3)[nH]n2)cc1C,inhibition,[2],0% (inactive)
CC1CN(C(=O)CSc2nnc(-c3ccncc3)n2-c2ccccc2)CC(C)O1 (stereo unspecified),inhibition,[2],1% (inactive)
Cc1ccc(CCNC(=O)C2CCN(S(=O)(=O)c3c(C)nn(C)c3C)CC2)cc1,inhibition,[2],0% (inactive)
COc1ccc2nc(SCC(=O)NC(C)C)[nH]c2c1,inhibition,[2],0% (inactive)
COc1ccc(N(CC(=O)Nc2ccc(F)c(Cl)c2)S(=O)(=O)c2c(C)noc2C)cc1,inhibition,[2],11% (inactive)
Cc1ccc(C)c(-n2c(Cc3cc(=O)[nH]c(=O)[nH]3)nnc2SCC(=O)NCc2ccco2)c1,inhibition,[2],0% (inactive)
O=S(=O)(c1ccc(Oc2ccc(-c3nnco3)cc2)nc1)N1CCC(Cc2ccccc2)CC1,inhibition,[2],0% (inactive)
COc1ccc(NC(=O)C(C)NS(=O)(=O)c2ccc(NC(C)=O)cc2)cc1Cl (stereo unspecified),inhibition,[2],9% (inactive)
Cc1cc(C)n(C(=O)CNC(=O)C2COc3ccccc3O2)n1 (stereo unspecified),inhibition,[2],1% (inactive)
CC1(C)CC(=O)C2=C(C1)Nc1nc(SCCN3CCOCC3)[nH]c(=O)c1C2c1cccs1 (stereo unspecified),inhibition,[2],2% (inactive)
Cc1cccc(N(CC(N)=O)S(C)(=O)=O)c1C,inhibition,[2],0% (inactive)
CCOC(=O)N1CCN(CC(=O)Nc2c(C(=O)OC)[nH]c3cccc(Cl)c23)CC1,inhibition,[2],0% (inactive)
CN1CCN(C2=C(Cl)C(=O)N(c3cccc(Cl)c3)C2=O)CC1,inhibition,[2],3% (inactive)
O=c1c2ccccc2nc(SCc2nc(-c3ccccc3)no2)n1-c1ccc(F)cc1,inhibition,[2],0% (inactive)
N#Cc1cc2sc3nnc(-c4ccncc4)n3c2cc1C#N,inhibition,[2],0% (inactive)
COc1ccccc1NC(=O)CSc1nnc(Cn2nnc(-c3ccccc3)n2)n1-c1ccccc1,inhibition,[2],0% (inactive)
CC1=NN(c2ccccc2)C(=O)C1,inhibition,[2],0% (inactive)
CCOc1ccc(NC(=O)c2ccccc2O)cc1,inhibition,[2],0% (inactive)
O=C(c1ccccc1)c1ccc2nc[nH]c2c1,inhibition,[2],0% (inactive)
COc1cc(NC(=O)Cc2cccs2)ccc1-n1cnnn1,inhibition,[2],10% (inactive)
COc1ccccc1N(CC(=O)Nc1cccnc1)S(C)(=O)=O,inhibition,[2],5% (inactive)
COc1ccc(CCNc2oc(Cc3cccc4ccccc34)nc2C#N)cc1OC,inhibition,[2],5% (inactive)
CCCSc1nc2c(c(=O)[nH]c(=O)n2C)n1CCc1ccccc1,inhibition,[2],5% (inactive)
CCOc1cc(C(=O)NCC2CCCO2)cc(OCC)c1OCC (stereo unspecified),inhibition,[2],3% (inactive)
Cc1ccc(N(C(=O)C2CCC(=O)N2)C2(C(=O)NC3CCCCC3)CCCCC2)cc1 (stereo unspecified),inhibition,[2],2% (inactive)
COCCNC(=O)CCCCCN1C(=O)CCC1=O,inhibition,[2],7% (inactive)
CCOC(=O)c1cnn(-c2cc(C)nc3c(-c4ccccc4)c(C)nn23)c1N,inhibition,[2],6% (inactive)
CCOc1cc(NC(=O)c2ccco2)c(OCC)cc1NC(=O)COc1ccccc1C,inhibition,[2],0% (inactive)
Cc1ccc(-c2cc(C(=O)O)n[nH]2)o1,inhibition,[2],0% (inactive)
C=CCSc1nnc(-c2ccccc2NC(C)=O)c(=O)[nH]1,inhibition,[2],0% (inactive)
Cc1noc(C)c1C(=O)OCC(=O)Nc1ccccc1C(=O)NC(C)c1ccccc1 (stereo unspecified),inhibition,[2],14% (inactive)
O=C(c1ccc2c(c1)OCCO2)N1CCCCC1,inhibition,[2],1% (inactive)
O=C(CNS(=O)(=O)c1ccc(Br)s1)N1CCCC1,inhibition,[2],0% (inactive)
CCCc1cc(=O)n2[nH]c(-c3ccc(Br)cc3)cc2n1,inhibition,[2],0% (inactive)
COc1cc2c(N3CCOCC3)cc(O)c(CC(=O)Nc3ccccc3)c2cc1OC,inhibition,[2],7% (inactive)
Cc1nnc(SCCn2c(N3CCC(Cc4ccccc4)CC3)nc3c2c(=O)[nH]c(=O)n3C)s1,inhibition,[2],2% (inactive)
N#C[C@@H]1[C@@H]2C(=O)N(c3ccc4c(c3)OCCO4)C(=O)[C@@H]2C2c3ccccc3C=CN21 (stereo partly specified),inhibition,[2],2% (inactive)
Cc1cc(C(=O)NCCCN2CCN(C3CCCCC3)CC2)n(-c2ccccc2)n1,inhibition,[2],4% (inactive)
CCOc1cc(C(=O)N2CCN(c3ccccc3)CC2)cc(OCC)c1OCC,inhibition,[2],3% (inactive)
O=C(NCCCNC1CCCCC1)c1ccc(/C=N/O)nc1,inhibition,[2],0% (inactive)
CCCCc1cc2c(c(NC(C)=O)n1)c(=O)oc1ccccc12,inhibition,[2],0% (inactive)
CC(C)[C@H](NC(=O)OC(C)(C)C)c1nnc(SCC(=O)Nc2ccc(Br)cc2)o1,inhibition,[2],0% (inactive)
COc1ccccc1-c1nc2n(n1)C(c1ccc(Cl)cc1)C(C(N)=O)=C(C)N2 (stereo unspecified),inhibition,[2],0% (inactive)
Cc1nc2cc(-n3ccc(=O)cc3)ccc2n1-c1ccccc1,inhibition,[2],2% (inactive)
Cc1cc(C(=O)CSc2nc3ccccc3n2CCC#N)c(C)n1Cc1cccs1,inhibition,[2],0% (inactive)
CC(=O)c1c(C)[nH]c(C(=O)NCc2cccs2)c1C,inhibition,[2],0% (inactive)
COc1ccccc1CC(=O)NCc1ccc2c(c1)OCO2,inhibition,[2],0% (inactive)
CCn1cc(C(=O)NC2CCc3ccccc32)c(=O)c2ccc(C)nc21 (stereo unspecified),inhibition,[2],0% (inactive)
Cc1cc2c(=O)n(Cc3ccco3)c(SCC(=O)NCc3ccco3)nc2s1,inhibition,[2],3% (inactive)
COc1ccc(C2(C(=O)Nc3cc(C)on3)CCOCC2)cc1,inhibition,[2],2% (inactive)
CCCCN(CCCNC(=O)C1CCN(S(=O)(=O)CC)CC1)c1ccccc1,inhibition,[2],0% (inactive)
